We go through 10 compounds from PubChem BioAssay.

Assay [1] in a line: inhibitors of TNFa-induced NFkB p65 translocation, primary screen, imaging, HUVEC, MLSMR starter and 10KST1 sets (AID 438;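 active = inhibition above 20% together with a positive visual image hit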;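 note: compound added about 3h40 before a 20 min TNFalpha stimulation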;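 for inhibition: signal is the nuclear over cytoplasmic p65 intensity ratio per well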). Conditions: HUVEC TNFa-induced p65 nuclear translocation; cell count: measured here: nuclei count (cytotoxicity indicator), at 2.08 µM; inhibition: at 2 µM, stronger effect = higher value, 0% TNFa-plus-vehicle, 100% no-TNFa wells.
A short description of assay [2]: inhibitors of mutant huntingtin aggregation, primary screen, imaging, exon1htt(103Q)mCFP cells, high-content imaging (AID 483;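 active = visual image review flags a hit and inhibition of aggregation exceeds 20%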;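 note: compound exposure lasted 3 days before fixation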;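 for nuclei count: percent of the per-plate median nuclei count of sample wells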). Conditions: exon1htt(103Q)mCFP cell line, aggregate imaging, at 2 µM; inhibition of aggregation: stronger effect = higher value; nuclei count: measured here: cell count, toxicity.
The nature of assay [3]: inhibitors of E-selectin induction by TNFa, primary screen, imaging, HUVEC, immunofluorescence, MLSMR starter and 10KST1 sets (AID 487;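 active = visually confirmed hit in the image check and inhibition above 20%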;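 for inhibition: signal is fraction of cell area covered by stained E-selectin grains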;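 for nuclei count: 100% = median nuclei count of all wells on the same plate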). Particulars: HUVEC TNFalpha-induced E-selectin immunofluorescence imaging, at 2 µM; inhibition: stronger effect = higher value; nuclei count: measured here: cell number, toxicity.
A short description of assay [4]: DUSP6 inhibitors restoring Erk phosphorylation by chemical complementation, primary imaging in DUSP6-transfected HeLa (AID 609;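 active = compounds giving at least 50% inhibition in the cell-based MKP-3 phosphatase rescue imaging test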;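 for inhibition: phospho-Erk level distribution per well compared with pooled transfected vehicle control wells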). Conditions: HeLa MKP-3 transfected, phospho-Erk imaging KS statistic, at 10 µM, cells stimulated with TPA for 15 min.
Assay [5] addresses Dual specificity protein phosphatase 6 (Homo sapiens) (UniProt Q16828). Described as above. Particulars: HeLa MKP-3 transfected, phospho-Erk imaging KS statistic; at 10 µM; stronger effect = higher value; cells stimulated with TPA for 15 min.
In assay [6] the target is Voltage-gated potassium channel subunit beta-2 (Rattus norvegicus) (UniProt P62483). In words: KvBeta enzyme negative modulators, primary screen, biochemical, NADPH fluorescence (AID 622;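 active = fluorescence slope higher than the sample average by over 3 SD, cut at about -0.22 in these data, passing the limit was not always enough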;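 note: slope of raw intensity against log time taken from 70 to 1610 s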). Conditions: recombinant KvBeta, 4-cyanobenzaldehyde reduction, at 10 µM, stronger effect = higher value.
Assay [7] has the same target. In words: KvBeta positive modulators, primary screen, biochemical, NADPH fluorescence (AID 623;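 active = NADPH fluorescence slope more negative than the mean of all samples by about 3 SD, 99.7% confidence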;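 note: fluorescence intensity change per second fitted from 20 to 320 s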). Particulars: Recombinant KvBeta, NADPH fluorescence decrease slope, 10 min; at 10 µM; stronger effect = lower value.
Assay [8] deals with Alpha-2C adrenergic receptor (Homo sapiens) (UniProt P18825). Briefly: modulators of alpha2C/GIRK thallium flux, primary screen, cell-based, HEK293 alpha2C/GIRK1/2 (AID 624;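 active = fluorescence slope after compound addition differing from the mean of all screened samples at 99.7% confidence, in either direction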;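 note: slope of fluorescence ratio to pre-addition baseline per second over 15 to 24 s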). Conditions: thallium flux BTC fluorescence, at 10 µM, actives lie on both sides.
A short description of assay [9]: inhibitors of larval lipid processing in zebrafish, primary screen, whole organism, PED6 fluorescence, gall bladder and intestine (AID 686;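 active = a full or partial loss of lipid-probe fluorescence in the fish gall bladder, intestine or both, judged by eye; inactive = no fluorescence loss, or compound toxic to the fish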;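 note: larvae 5 to 7 days old with five fish per well; signal comes from phospholipase A2 cleavage of quenched PED6 carried via bile; overnight exposure to compound and PED6 before scoring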). Conditions: Zebrafish larvae PED6 lipid processing, fluorescence scoring; screened at 20 µM (by protocol).
Assay [10] in a line: inhibitors of Chlamydomonas gravitaxis, primary screen, whole organism, Chlamydomonas reinhardtii, WT vs cilia-less mutant, absorbance, 96-well (AID 463189).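 Note: 0% = wild type cc124 cells in DMSO and 100% = ciliumless bld1 mutant cells.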 Particulars: OD600 absorbance, 2 days, at 10 µM, stronger effect = higher value.
Assay [11] in a line: inhibitors of Sendai virus-induced IRF3 signaling, primary screen, TLR/RLR signaling modifier project, cell-based, Sendai virus stimulus, luciferase, 10K MLSCN set (AID 602276;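 active = inhibition at or above 50% at 10 µM; inactive = inhibition below 50%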;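 note: firefly luciferase from ISG56 promoter only with Renilla not read in this screen; 0% = Sendai virus plus DMSO and 100% = medium plus DMSO without virus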). Particulars: HEK293 RL24 IRF3 luciferase reporter, at 10 µM, stronger effect = higher value.
The nature of assay [12]: inhibitors of poly I:C-induced TLR3 signaling, primary screen, cell-based, poly I:C stimulus, luciferase, 10K MLSCN set (AID 602277;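 active = inhibition of the reporter signal at or above 50%; inactive = inhibition below 50%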). Particulars: HEK293-TLR3 RL24 IRF3 luciferase reporter, at 10 µM, stronger effect = higher value.
The mark [13] stands for this setting: measured here: cell density z-score.
Where [14] appears, read: measured here: nuclear c-Myc green intensity z-score.
Where [15] appears, read: measured here: nuclear pErk red intensity z-score, stronger effect = higher value.

Molecules are shown by their SMILES. “And” between values parts separate entries of the source, which are not always exact repeats. Identical values can stand only once. More than one record can exist for a structure, and the calls need not agree. The source made the active and inactive calls.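 Rule for the calls, unless noted: active = inhibition at or above 50% relative to wild type and mutant plate controls; inactive = inhibition below 50%.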

Sequence of Alpha-2C adrenergic receptor (Homo sapiens) (P18825 whole entry, looked up): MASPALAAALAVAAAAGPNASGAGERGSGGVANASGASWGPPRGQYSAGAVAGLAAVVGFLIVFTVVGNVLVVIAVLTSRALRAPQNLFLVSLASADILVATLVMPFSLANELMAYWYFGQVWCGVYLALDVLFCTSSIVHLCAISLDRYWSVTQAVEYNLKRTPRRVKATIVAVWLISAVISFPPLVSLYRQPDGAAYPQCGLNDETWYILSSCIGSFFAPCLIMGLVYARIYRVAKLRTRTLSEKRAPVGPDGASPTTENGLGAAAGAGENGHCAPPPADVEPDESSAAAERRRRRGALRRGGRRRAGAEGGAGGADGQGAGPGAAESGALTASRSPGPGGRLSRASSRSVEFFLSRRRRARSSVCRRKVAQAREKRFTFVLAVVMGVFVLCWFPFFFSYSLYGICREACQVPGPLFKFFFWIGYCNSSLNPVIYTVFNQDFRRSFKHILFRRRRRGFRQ
Sequence of Voltage-gated potassium channel subunit beta-2 (Rattus norvegicus) (P62483 whole entry, looked up): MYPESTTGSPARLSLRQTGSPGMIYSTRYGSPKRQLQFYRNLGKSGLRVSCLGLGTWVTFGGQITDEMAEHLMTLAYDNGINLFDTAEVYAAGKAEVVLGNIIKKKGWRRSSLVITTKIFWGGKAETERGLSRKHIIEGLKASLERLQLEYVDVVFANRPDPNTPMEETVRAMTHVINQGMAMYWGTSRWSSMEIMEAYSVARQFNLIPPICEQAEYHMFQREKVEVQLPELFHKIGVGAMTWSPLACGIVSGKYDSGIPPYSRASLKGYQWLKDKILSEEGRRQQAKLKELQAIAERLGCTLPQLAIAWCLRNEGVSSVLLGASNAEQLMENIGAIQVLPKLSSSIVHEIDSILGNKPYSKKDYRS
Sequence of Dual specificity protein phosphatase 6 (Homo sapiens) (Q16828 whole entry, looked up): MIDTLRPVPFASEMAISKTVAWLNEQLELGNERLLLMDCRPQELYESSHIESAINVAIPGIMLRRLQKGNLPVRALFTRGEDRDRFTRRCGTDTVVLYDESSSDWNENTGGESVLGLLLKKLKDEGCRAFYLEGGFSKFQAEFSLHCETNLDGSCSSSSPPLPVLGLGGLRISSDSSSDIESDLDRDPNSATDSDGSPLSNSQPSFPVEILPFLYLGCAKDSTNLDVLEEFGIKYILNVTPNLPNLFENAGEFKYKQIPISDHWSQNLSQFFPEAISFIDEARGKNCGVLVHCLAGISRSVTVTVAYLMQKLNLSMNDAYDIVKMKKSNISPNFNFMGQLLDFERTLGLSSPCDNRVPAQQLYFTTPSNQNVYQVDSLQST

As for `CN(C)CCCN1c2ccccc2CCc2ccc(Cl)cc21`, the cell count in [1] came out at 621. Also, the inhibition in assay [1] was -7.8% (inactive); in assay [3] it was -129% (inactive); in assay [5], 7.39% (inactive); in assay [10] it was 16.7% (inactive) and 70.6% (active); in [11], 14.9% (inactive); in [12], 13.5% (inactive). Also, the inhibition of aggregation in assay [2] is -25.6% (inactive). Besides, the nuclei count in assay [2] was 113%; in assay [3] it was 124%. Also, the z-score in assay [4] (setting [13]) is -0.576; in [4] (setting [14]), 1.08; in assay [4] (setting [15]) it was 1.97. Besides, the fluorescence slope in assay [6] was -0.41 (inactive). Besides, the NADPH fluorescence slope in assay [7] is 3.7e-05 (inactive). In addition, the slope in assay [8] is 0.00326 (inactive). The outcome in assay [9] is “active; weak signal in gallbladder and intestine”.
Take `CN(C)CCCN1c2ccccc2Sc2ccc(Cl)cc21`: the cell count in [1] stood at 556. Moreover, the inhibition is 0% (inactive) in assay [1]; -64.8% (inactive) in [3]; -0.828% (inactive) in assay [5]; 67.6% (active) and 162% (active) in assay [10]; 16.5% (inactive) in assay [11]; 40.1% (inactive) in assay [12]. Further, in assay [2], the inhibition of aggregation is 14.2% (inactive). Also, the nuclei count in [2] stood at 101%; in assay [3], 123%. In addition, the z-score in assay [4] (setting [13]) is 1.02; in assay [4] (setting [14]), 0.553; in assay [4] (setting [15]) it was -0.0543. Further, the fluorescence slope in assay [6] is -0.472 (inactive). Also, in assay [7], the NADPH fluorescence slope is -6e-05 (inactive). The slope in [8] is 0.00356 (inactive). For the same compound, the result in assay [9] was inactive.
On to `CCCNC(=O)NS(=O)(=O)c1ccc(Cl)cc1`, for which, in assay [1], the cell count was found to be 639. Besides, the inhibition was -5.9% (inactive) in assay [1]; -56.7% (inactive) in assay [3]; -0.493% (inactive) in assay [5]; -16% (inactive) and -6.85% (inactive) in assay [10]; -0.0514% (inactive) in [11]; 14.7% (inactive) in assay [12]. Moreover, the inhibition of aggregation in assay [2] was 14.1% (inactive). Besides, the nuclei count in [2] was found to be 84.6%; in assay [3] it was 120%. Besides, the z-score in assay [4] (setting [13]) is -0.235; in [4] (setting [14]), 0.988; in assay [4] (setting [15]), 1.2. In addition, in assay [6], the fluorescence slope is -0.477 (inactive). In addition, in assay [7], the NADPH fluorescence slope is -1.5e-05 (inactive). Moreover, in assay [8], the slope is 0.00564 (inactive). The result in assay [9] was inactive.
On to `COc1cc([C@@H]2c3cc4c(cc3[C@H](O)[C@H]3COC(=O)[C@H]23)OCO4)cc(OC)c1OC`, for which the cell count in [1] amounted to 436. The inhibition is 21.5% (active) in assay [1]; -226% (inactive) in assay [3]; -6.41% (inactive) in assay [5]; 0.865% (inactive) in assay [10]; 33.7% (inactive) in assay [11]; 81.6% (active) in assay [12]. In [2], the inhibition of aggregation is -118% (inactive). In addition, the results for the nuclei count in assay [2] and in assay [3] were 1.5% and 86.2%, respectively. In addition, the z-score in assay [4] (setting [13]) was 0.542; in assay [4] (setting [14]) it was -0.666; in assay [4] (setting [15]), -0.822. Also, the fluorescence slope in [6] was -0.472 (inactive). For the same compound, in assay [7], the NADPH fluorescence slope was -0.000104 (inactive). Further, the slope in [8] was 0.00519 (inactive). Moreover, the call in assay [9] was inactive.
`CCCC(=O)O[C@]1(C(=O)CCl)[C@@H](C)C[C@H]2[C@@H]3CCC4=CC(=O)C=C[C@]4(C)[C@@]3(F)C(=O)C[C@@]21C`: the cell count in [1] was 614. Further, the inhibition was -3.2% (inactive) in assay [1]; -61.7% (inactive) in [3]; 19.2% (inactive) in [5]; 47.7% (inactive) in [10]; -12.4% (inactive) in [11]; -5.01% (inactive) in assay [12]. In assay [2], the inhibition of aggregation is -2.9% (inactive). Moreover, the nuclei count in [2] was determined as 63.4%; in assay [3] it was 120%. Moreover, the z-score in assay [4] (setting [13]) is 0.0825; in assay [4] (setting [14]), 0.587; in assay [4] (setting [15]) it was -0.866. In addition, the fluorescence slope in [6] was -0.535 (inactive). The NADPH fluorescence slope in assay [7] is -7e-05 (inactive). In addition, the slope in [8] is 0.00401 (inactive). Further, the result in assay [9] was inactive.
For `CCCC(=O)O[C@]1(C(=O)COC(C)=O)CC[C@H]2[C@@H]3C[C@H](F)C4=CC(=O)C=C[C@]4(C)[C@@]3(F)[C@@H](O)C[C@@]21C`, in assay [1], the cell count worked out at 642. In addition, the inhibition in [1] is -9.3% (inactive); in assay [3], -95.2% (inactive); in assay [5] it was -0.493% (inactive); in assay [10], 9.17% (inactive); in assay [11] it was 15.9% (inactive); in assay [12], 48.2% (inactive). Further, the inhibition of aggregation in [2] was -34.4% (inactive). Moreover, the nuclei count is 61.6% in [2] and 136% in [3]. Moreover, the z-score was -0.0756 in assay [4] (setting [13]), -0.093 in assay [4] (setting [14]) and 0.355 in assay [4] (setting [15]). Besides, in [6], the fluorescence slope is -0.5 (inactive). In assay [7], the NADPH fluorescence slope was -5.5e-05 (inactive). For the same compound, the slope in [8] is 0.00445 (inactive). Further, the outcome in [9] was inactive.
As for `CC1(C)CC(=O)C2=C(C1)N(CC1CCCO1)C(=O)C2(O)C(F)(F)F` (stereo not given), in [1], the cell count came out at 503. The inhibition in [1] was 6.9% (inactive); in [3], -123% (inactive); in assay [5], 1.75% (inactive); in assay [10] it was 29.7% (inactive); in assay [11] it was -0.648% (inactive); in assay [12], 98% (active). In addition, the inhibition of aggregation in assay [2] is -2.8% (inactive). For the same compound, the nuclei count was 108% in [2] and 123% in [3]. The z-score was -0.368 in assay [4] (setting [13]), 0.41 in assay [4] (setting [14]) and -0.669 in [4] (setting [15]). Besides, the fluorescence slope in assay [6] was -0.492 (inactive). The NADPH fluorescence slope in assay [7] was -1.2e-05 (inactive). Moreover, the slope in assay [8] was 0.00532 (inactive). Also, in assay [9], the compound was called inactive.
Take `CC(C)Sc1nc(N2CCCC2)c2c(c1C#N)CC(C)(C)OC2`: in assay [1], the cell count turned out to be 547. In addition, the inhibition is -6.2% (inactive) in [1]; -59.4% (inactive) in assay [3]; 24.4% (inactive) in [5]; 48.4% (inactive) in assay [10]; 14% (inactive) in assay [11]; 18.1% (inactive) in [12]. The inhibition of aggregation in assay [2] is 15.4% (inactive). In addition, the nuclei count turned out to be 73.8% in assay [2] and 126% in assay [3]. Moreover, the z-score in assay [4] (setting [13]) was 1.33; in assay [4] (setting [14]), -1.33; in [4] (setting [15]), -0.539. Also, the fluorescence slope in assay [6] is -0.386 (inactive). Further, the NADPH fluorescence slope in assay [7] is 4.7e-06 (inactive). For the same compound, the slope in assay [8] was 0.00612 (inactive). The compound was called inactive in assay [9].
As to `CCCCN(CCCC)CCCOC(=O)c1ccc(N)cc1`, the cell count in assay [1] came to 680. In addition, the inhibition in assay [1] was -1.8% (inactive); in [3], -60.2% (inactive); in [5] it was -4.44% (inactive); in [10], 12.6% (inactive); in [11] it was -12.8% (inactive); in [12] it was 56.3% (active). The inhibition of aggregation in assay [2] was 7.7% (inactive). The nuclei count stood at 97.6% in assay [2] and 130% in assay [3]. Further, the z-score was -0.857 in assay [4] (setting [13]), -0.989 in assay [4] (setting [14]) and 0.993 in [4] (setting [15]). For the same compound, the fluorescence slope in [6] was -0.511 (inactive). In [7], the NADPH fluorescence slope was -5.7e-05 (inactive). Further, the slope in assay [8] is 0.00529 (inactive). The compound was classed as inactive in assay [9].
Consider `Cc1nn(C)cc1/C=N/O`, for which, in [1], the cell count is 677. The inhibition is -4.1% (inactive) in assay [1]; -8.8% (inactive) in assay [3]; -1.12% (inactive) in assay [5]; 7.83% (inactive) in assay [10]; 15.8% (inactive) in [11]; 19% (inactive) in [12]. Besides, the inhibition of aggregation in assay [2] was -2.1% (inactive). Further, the nuclei count in assay [2] stood at 83.6%; in assay [3], 140%. Also, the z-score is 0.232 in assay [4] (setting [13]), -1.13 in [4] (setting [14]) and -0.23 in assay [4] (setting [15]). Also, the fluorescence slope in [6] is -0.494 (inactive). For the same compound, in [7], the NADPH fluorescence slope is -0.000175 (inactive). The slope in [8] was 0.00422 (inactive). In addition, in assay [9], the compound was classed as inactive.
